Results filed as inconclusive are left out. Entries that show only a call come without a potency. The source made the active and inactive calls. Calls follow the shape of the dose curve; as a rule, active = well fitted curve in the direction sought with a large enough effect; inconclusive = small, poorly fitted or top-dose-only effect, or another doubt; inactive = no such curve, though single readings can be large; an effect the other way counts as inactive or inconclusive.
Legend:
[1] = target: Aldehyde dehydrogenase, mitochondrial (Homo sapiens) (UniProt P05091); experiment: qHTS for Inhibitors of the Aldehyde Dehydrogenase Family (ALDH2) Primary screen (AID 2061308); also: nearly all actives have a fitted effect of over 55% in size; also: potency is read from the fitted curve at half-maximal effect
[2] = target: Retinaldehyde dehydrogenase 3 (Homo sapiens) (UniProt P47895); experiment: qHTS for Inhibitors of the Aldehyde Dehydrogenase Family (ALDH1A3) Confirmatory screens (AID 2061311); also: nearly all actives have a fitted effect of over 60% in size; also: potency is read from the fitted curve at half-maximal effect
[3] = target: Retinal dehydrogenase 2 (Homo sapiens) (UniProt O94788); experiment: qHTS for Inhibitors of the Aldehyde Dehydrogenase Family (ALDH1A2) Confirmation screens (AID 2061314); also: potency is read from the fitted curve at half-maximal effect; nearly all actives have a fitted effect of over 65% in size
[4] = target: Retinaldehyde dehydrogenase 3 (Homo sapiens) (UniProt P47895); experiment: qHTS for Inhibitors of the Aldehyde Dehydrogenase Family (ALDH1A3) Primary screen (AID 2061315)
[5] = target: Aldehyde dehydrogenase 1A1 (Homo sapiens) (UniProt P00352); experiment: qHTS for Inhibitors of the Aldehyde Dehydrogenase Family (ALDH1A1) Confirmatory screens (AID 2061316); also: nearly all actives have a fitted effect of over 65% in size; also: potency is read from the fitted curve at half-maximal effect
[6] = target: Retinaldehyde dehydrogenase 3 (Homo sapiens) (UniProt P47895); experiment: qHTS for Inhibitors of the Aldehyde Dehydrogenase Family (ALDH1A3) Validation screen (AID 2061312); also: nearly all actives have a fitted effect of over 45% in size; also: potency is read from the fitted curve at half-maximal effect

| Compound | Potency [1] | Potency [2] | Potency [3] | Potency [4] | Potency [5] | Potency [6] |
| --- | --- | --- | --- | --- | --- | --- |
| O=C(C(NS(=O)(=O)c1ccc2[nH]c(=O)ccc2c1)c1cccc(C(F)(F)F)c1)N(Cc1ccco1)Cc1cccs1 (stereo not given) | inactive | 25.2 µM (active) | 12.7 µM (active) | inactive | inactive | – |
| Cc1ccnc(NC(=S)N[C@@H]2CCN(c3cccc(C(F)(F)F)c3)C2)c1 | inactive | inactive | – | inactive | – | – |
| CC(C)(C)OC(=O)N1CCN(c2ccc(NCc3occc3-c3ccc(C#N)cc3)cc2)CC1 | inactive | 20.1 µM (active) | 12.7 µM (active) | – | 11.3 µM (active) | – |
| CCS(=O)(=O)N(Cc1cccnc1)c1cccc(-c2ccc(C#N)cc2)c1 | inactive | – | – | – | – | 6.31 µM (active) |
| Cc1cn(C2C=CC(CO)O2)c(=O)[nH]c1=O (stereo not given) | inactive | – | – | inactive | – | inactive |
| C[C@]12CC[C@@H]3c4ccc(O)c(O)c4CC[C@H]3[C@@H]1CCC2=O | 15.8 µM (active) | 15.9 µM (active) | – | – | 1.59 µM (active) | – |
| CCOC(=O)c1[nH]c2c(c1C)C(=O)CC(c1ccco1)C2 (stereo not given) | inactive | 12.7 µM (active) | – | inactive | 2.52 µM (active) | – |
| CC(C)C1CCC(C(=O)N[C@@H](Cc2ccccc2)C(=O)O)CC1 (stereo not given in full) | inactive | – | – | inactive | – | inactive |
| O=C(CCCCCCC(=O)Nc1ccc(C2OC(CSc3nc(-c4ccccc4)c(-c4ccccc4)o3)CC(c3ccc(CO)cc3)O2)cc1)NO (stereo not given) | inactive | – | – | – | – | 10 µM (active) |
| CC(C)n1cnc2c(Nc3cccc(Cl)c3)nc(NCCO)nc21 | inactive | – | – | inactive | – | inactive |
| COc1ccc(C2NC(=O)c3ccccc3N2)cc1COc1ccc(NC(C)=O)cc1 (stereo not given) | inactive | inactive | – | inactive | – | – |

— PubChem BioAssay (NCATS)
